“And” between values parts separate entries of the source, which are not always exact repeats. Identical values can stand only once. About 83,000 compounds went through this panel and 20% of them were active in at least one assay; those are over-represented in the sample as a whole.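 The test compound was applied at a single concentration to cells in 96-well plates for 48 hours, and percent growth was recorded.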 Values without a mark were called inactive. The source made the active and inactive calls. The calls were made as follows: active = growth percent below 10; inactive = the rest.
Test system: MDA-MB-468 breast
Experiment: NCI-60 one-dose screen, 48 h (100 = growth as untreated, 0 = no growth, -100 = all killed)
Details: 10 µM unless noted

Row | SMILES | growth
1 | COc1cc(-c2n/c(=C\c3c(O)[nH]c4ccc(Cl)cc34)cc3c2=Nc2ccccc2-3)ccc1F | -7.14% (active)
2 | CC(=O)C1CCC2C3CC(C)=C4CC(O)CCC4(C)C3CCC12C (stereo not given) | 109%
3 | COC(=O)/C=C1\SC(=Nc2ccc(F)cc2)N(CCc2c[nH]c3ccccc23)C1=O | 125%
4 | CC(C)CCc1nc2ccc(NCc3ccc(OCCN4CCC(C)CC4)cc3)cc2[nH]1 | 65.6%
5 | NCCCNc1nc2ccccc2c2c(=O)c3cc(F)ccc3sc12 | 1.26% (active)
6 | Cc1cc2nc(C(Cl)Cl)nc(-c3ccccc3)n2n1 | -20.7% (active)
7 | COC(=O)C1CC(=O)N(C(=O)Nc2ccc(Cl)cc2Cl)C1 (stereo not given) | 97.8%
8 | Nc1ccccc1Nc1ccccc1 | 120% and 118%
9 | NC(N)=NN=C(c1ccccc1)c1ccccc1 | -31.3% (active)
10 | COc1ccc(/C=C(\C(=O)NCc2cccnc2)S(=O)(=O)c2ccccc2)cc1OC | 1.86% (active)
11 | C=CC(=O)Nc1cccc(Oc2nc(Nc3ccc(N4CCN(C)CC4)cc3)nc3ccsc23)c1 | -69.1% (active)
12 | COc1cc2c(cc1O)CC[C@@H]1[C@@H]2CC[C@]2(C)[C@@H](NCCN(C)C)CC[C@@H]12 | -85.1% (active)
13 | CC(C)(C)n1cc(-c2ccnc(NCCNS(=O)(=O)c3ccccc3)c2)c(-c2cccc(O)c2)n1 | 11.1%
14 | Cc1ccc(C(=O)CC(=O)C(F)(F)C(F)(F)C(F)(F)F)s1 | 102%
15 | CS(=O)(=O)c1ccc(-c2nc3ccccc3n2CC(=O)N/N=C/c2ccccc2)cc1 | 112%
16 | C=C1CCC2(C#N)[C@H]3[C@H](CC[C@@H]2C)[C@@H](C)C[C@@H](CC(C)(C)NC(=O)CN2CCC2=O)[C@H]13 (stereo not given in full) | 58%
17 | COc1cccc(-c2nc(-c3ccc(NC(=O)C(C)C)cc3)[nH]c2-c2ccnc(Br)c2)c1 | 26.4%
18 | COc1ccc(/C=C(\C#N)C(=O)Nc2cccc(Nc3nc(SC)nc(-c4cccc([N+](=O)[O-])c4)c3C#N)c2)cc1OC | 106%
19 | COc1ccc(-c2nc3sccn3c2/C=C/C(=O)c2cc(OC)c(OC)c(OC)c2)cc1 | 53.6%
20 | O=C(O)c1cn(C2CC2)c2cc(N3CCN(C(=O)Nc4nc(-c5ccc(Br)cc5)cs4)CC3)c(F)cc2c1=O | 13.7%

Row | SMILES | growth
21 | O=c1cc(-c2ccccc2)oc2c(O)c(O)ccc12 | 79.5%
22 | CC[C@H](Nc1ncnc2nc[nH]c12)c1nc2cccc(NCc3ccc(C(=O)NO)nc3)c2c(=O)n1-c1ccccc1 | 11.1%
23 | COC(=O)[C@]12CC[C@@H](C)[C@H](C)[C@@H]1C1=CC[C@@H]3[C@@]4(C)C(C=O)=C[C@@](C)(COC(C)=O)[C@@H]4[C@H](O)C[C@@]3(C)[C@]1(C)CC2 | -19.2% (active)
24 | O=C(CN1CCN(c2cc3c(cc2F)c(=O)c(C(=O)O)cn3C2CC2)CC1)Nc1ccc(Cl)cc1 | 86% and 91.1%
25 | COc1c2ccccc2c(OC)c2[nH]c(=O)ccc12 | 60.9%
26 | O=C(NCc1cccnc1)c1cc(-c2csc3c(=O)cc(N4CCOCC4)oc23)cc2c1OCCO2 | 10.7%
27 | O=C1Nc2ccccc2[C@]12CC(c1ccccc1)=NN2 | 56.5%
28 | N#Cc1c(-c2ccco2)nc2c(c(-c3ccccc3)nn2-c2ccccc2)c1-c1ccc(O)cc1 | 92.4%
29 | CC(C)c1ccc(C(=O)OCCCl)cc1 | 111%
30 | Cc1ccc2nc(Cl)c(-c3nc4ccccc4o3)cc2c1 | 100%
31 | O=C(c1ccc(Cl)cc1)c1ccc(Cl)cc1 | 97.2%
32 | COc1ccc2c(c1)N(CCO)C1=C(C(=O)OC1)C2c1ccccc1 (stereo not given) | -14.2% (active)
33 | O=C(NC1C(O)OC(CO)C(O)C1O)NS(=O)(=O)c1ccc(Cl)cc1 (stereo not given) | 108%
34 | OC(c1cccc(C(F)(F)F)c1)c1cnccc1NC1CCCCC1 (stereo not given) | 33%
35 | COc1cccc(Cc2cc(-c3ccccc3)nn(CC(=O)c3ccccc3)c2=O)c1 | 90.6%
36 | O=C(CSc1nnc(-c2cccs2)n1-c1ccccc1)Nc1ccccc1 | 49.1%
37 | CCOC(=O)/C(C#N)=C(\C)CCc1ccccc1 | 76.5%
38 | COc1ccc(C2C(C#N)=C(N)Oc3c2ccc2ccccc32)cc1 (stereo not given) | 14.5%
39 | O=C(c1ccc(OCCN2CCCCC2)cc1)c1c(-c2ccc(O)cc2)sc2cc(O)ccc12 | 57.7%
40 | CC(C)C(C(=O)NCCN1CCOCC1)N1C(=O)/C(=C/c2ccc(Br)cc2)SC1=S (stereo not given) | 99.2%
